Inconclusive results are not listed. Where a call stands in place of a potency, no number is given. Activity calls are given as the source filed them. Calls come from the whole dose curve.

For this experiment, the target named is 5-hydroxytryptamine receptor 2A (Homo sapiens) (UniProt P28223). As to the kind of experiment: 5-hydroxytryptamine receptor 2A (HTR2A) small molecule antagonists, cell-based qHTS assay (AID 1963586). Note: nearly all actives have a fitted effect of over 45% in size. The conditions noted are these: HTR2A-CHO cells, DOI-induced calcium flux, fluorescence; series mostly up to 61.5 µM. From the text: National Center for Advancing Translational Sciences [NCATS]
Sequence of 5-hydroxytryptamine receptor 2A (Homo sapiens) (P28223 whole entry, looked up): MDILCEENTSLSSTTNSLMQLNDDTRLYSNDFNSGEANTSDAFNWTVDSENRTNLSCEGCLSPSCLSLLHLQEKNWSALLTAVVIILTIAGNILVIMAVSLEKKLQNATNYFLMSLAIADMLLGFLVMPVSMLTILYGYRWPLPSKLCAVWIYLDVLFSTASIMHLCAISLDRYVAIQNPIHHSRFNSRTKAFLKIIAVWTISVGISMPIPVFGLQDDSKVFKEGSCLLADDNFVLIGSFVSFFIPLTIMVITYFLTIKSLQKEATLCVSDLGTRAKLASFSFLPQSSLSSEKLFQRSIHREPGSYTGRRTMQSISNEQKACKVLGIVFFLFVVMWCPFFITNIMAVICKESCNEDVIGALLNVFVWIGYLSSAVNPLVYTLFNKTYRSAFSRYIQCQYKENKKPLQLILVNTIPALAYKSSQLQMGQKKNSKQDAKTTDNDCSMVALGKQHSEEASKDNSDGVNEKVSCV
Division of Preclinical Innovation [DPI]
U.S. Environmental Protection Agency [EPA]
National Institutes of Environmental Health Sciences [NIEHS]
National Toxicology Program [NTP]
U.S. Food and Drug Administration [FDA]
The HTR2A receptor is a subtype of the 5-HT2 receptor that belongs to the serotonin receptor family and is a G protein-coupled receptor (GPCR). The HTR2A-CHO cell line stably expressing human 5-hydroxytryptamine receptor 2A (HTR2A) can be used for screening antagonists of interactions between 5-HT2 and its ligands. The HTR2A-CHO calcium flux assay is a homogeneous fluorescence-based assay for detecting the intracellular calcium level using FDSS kinetic plate reader system.
Tox21 Assay Protocol Summary:
HTR2A-CHO cells were dispensed at 2000 cells/3uL/well in 1536-well black-clear bottom plates using a Multidrop Dispenser. After the assay plates were incubated at a 37 C/5% CO2 incubator for 18 h, 3 uL of Dye Loading Buffer was transferred to the assay plate by a Flying Reagent Dispenser. The assay plates were incubated at 37 C for 1h. For antagonist mode, 23 nL of compounds dissolved in DMSO, positive controls or DMSO only was transferred to the assay plate by a pin tool. After 5 min incubation at room temperature, 1.5 uL of 4-Iodo-2,5-dimethoxy-alpha-methylbenzeneethanamine hydrochloride (DOI) at 4nM was added to each well. The fluorescence intensity in the plates was measured using FDSS 7000EX kinetic plate reader for 3 min at 1 sec intervals.
(In general: In qHTS, concentration-response curves come from the screen itself.)
In the case of `CN(C)c1nc(=O)n(C2CCCCC2)c(=O)n1C`, the Potency result was “inactive”.

Take `CC(Oc1ccc(Cl)cc1Cl)C(=O)O` (stereo not given): the Potency entry was “inactive”.

Regarding `CCc1ccccc1C`, the Potency result is “inactive”.

As to `c1cc2c3c(cccc3c1)CC2`, the Potency entry is “inactive”.

Consider `O=C(O)Cc1ccccc1`, for which the Potency entry was “inactive”.

On to `CCN(CC)C(=O)/C(Cl)=C(\C)OP(=O)(OC)OC`, for which the Potency entry was “inactive”.

On to `Oc1ccc(-c2ccccc2)cc1`, for which the Potency result was “inactive”.

With `CN(C)C(=S)SSC(=S)N(C)C`, the Potency entry was “inactive”.

Consider `O=C(Cc1ccccc1)c1ccccc1`, for which the Potency entry was “inactive”.

With `CCOC(=O)c1ccccc1S(=O)(=O)NC(=O)Nc1nc(Cl)cc(OC)n1`, the Potency entry is “inactive”.

Take `CCN(N=O)C(N)=O`: the Potency result is “inactive”.

For the compound `O=S(=O)(O)C(F)(F)C(F)(F)C(F)(F)C(F)(F)C(F)(F)C(F)(F)C(F)(F)C(F)(F)F`, the Potency entry is “inactive”.

Regarding `C=CC(=O)OC(C)(C)C`, the Potency result is “inactive”.

Consider `COP(=S)(OC)Oc1ccc(SC)c(C)c1`, for which the Potency result is “inactive”.

Regarding `O=c1nc(O)n(Cl)c(=O)n1Cl`, the Potency entry is “inactive”.

As for `CCCCN(CCCCO)N=O`, the Potency entry is “inactive”.

For `CCCCCCCCn1cc[n+](C)c1`, the Potency result is “inactive”.

For the compound `CC(C)(C#N)N=NC(C)(C)C#N`, the Potency entry is “inactive”.

For the compound `NN=C(N)N`, the Potency result is “inactive”.

As to `CNC`, the Potency result was “inactive”.

Consider `OCCOCCO`, for which the Potency result was “inactive”.

With `COP(=S)(OC)SCn1nnc2ccccc2c1=O`, the Potency result was “inactive”.

Regarding `CC(Cl)(Cl)C(=O)O`, the Potency result is “inactive”.

In the case of `CCCCC(CC)CO[N+](=O)[O-]` (stereo not given), the Potency result was “inactive”.

On to `CCC(=O)OC1(c2ccccc2)CCN(C)CC1`, for which the Potency entry is “inactive”.

For `C#CC(C)(C)NC(=O)c1cc(Cl)cc(Cl)c1`, the Potency result is “inactive”.

As to `O=NN1CCCCCCC1`, the Potency result was “inactive”.

`C=COCCCl`: the Potency entry was “inactive”.

As for `CC(C)=CCN1CC[C@@]2(C)c3cc(O)ccc3C[C@@H]1[C@@H]2C`, the Potency result was “inactive”.

Turning to `Nc1ccccc1C(=O)OCCc1ccccc1`, the Potency result is “inactive”.

On to `NCC(O)c1ccc(O)cc1` (stereo not given), for which the Potency result was “inactive”.

Turning to `Nc1ccccc1C(=O)OCC(O)CO` (stereo not given), the Potency result was “inactive”.

For the compound `CC(C)c1ccc(OP(=O)(Oc2ccc(C(C)C)cc2)Oc2ccc(C(C)C)cc2)cc1`, the Potency entry is “inactive”.

For `Cc1cccc([N+](=O)[O-])c1`, the Potency entry is “inactive”.

Consider `CCCC[N+]1(C)CCCCC1`, for which the Potency entry is “inactive”.

As for `Cn1c(N)nc2c3cccnc3ccc21`, the Potency result was “inactive”.

As for `BrCCc1ccccc1`, the Potency entry was “inactive”.

In the case of `Nc1ccncc1`, the Potency entry is “inactive”.

`C=CCCC#N`: the Potency entry is “inactive”.

Regarding `Cc1ccc(N)c(C)c1`, the Potency entry was “inactive”.

The record behind these values is PubChem BioAssay (Tox21).
